Reference: the supplement of paper PMC8728848
Many of the other results were omitted from the sample, so the strongest signals are more common in it than they were.

B1: Mincle (Bos taurus) (protein)
chain: MNSSTSPASQTERRCFSFQLFSWAIAGTSILLLSACFITRCVVTYSIFQLCDEKKFQPPGDSMELSCYNDGSGSVKNCCPLKWFHFQSSCYLFSPDTMSWRASLKNCSSMGAHLVVINTQEEQEFLYYTKPRKKEFYIGLTDQVTEGQWQWVDGTPFTKSLSFWDAGEPNNLVIVEDCATIRDSSNPRQNWNDVPCFFNMFRVCEMPERKI
B2: Protectin (Homo sapiens), P13987 (protein)
chain: MGIQGGSVLFGLLLVLAVFCHSGHSLQCYNCPNPTADCKTAVNCSSDFDACLITKAGLQVYNKCWKFEHCNFNDVTTRLRENELTYYCCKKDLCNFNEQLENGGTSLSEKTVLLLVTPFLAAAWSLHP

What was measured:
Experiment in all cases: glycan array binding signal (z-score within array); higher = stronger binding
Settings in all cases: glycan notation: IUPAC condensed, linker removed
[1] = target: Neu5Ac(a2-6)Gal(b1-4)GlcNAc(b1-2)Man(a1-3)[Neu5Ac(a2-6)Gal(b1-4)GlcNAc(b1-2)Man(a1-6)]Man(b1-4)GlcNAc(b1-4)[Fuc(a1-6)]GlcNAc
Summary of the method: (§1)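 The binding signal is a Z-score computed within each array and averaged over linkers. Arrays of the same protein sequence at different concentrations or buffers were also averaged together. Data originate from 3228 arrays in the Consortium for Functional Glycomics database, kept only where the protein sequence was available.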

[2] = target: Neu5Ac(a2-6)Gal(b1-4)GlcNAc(b1-2)Man(a1-6)Man(b1-4)GlcNAc(b1-4)GlcNAc
Summary of the method: as §1

[3] = target: Neu5Ac(a2-6)Gal(b1-4)GlcNAc(b1-6)GalNAc
Summary of the method: as §1

Fuc(a1-2)Gal = target: Fuc(a1-2)Gal
Summary of the method: as §1

[4] = target: Fuc(a1-2)Gal(b1-3)[Fuc(a1-4)]GlcNAc(b1-2)Man(a1-3)[Fuc(a1-2)Gal(b1-3)[Fuc(a1-4)]GlcNAc(b1-2)Man(a1-6)]Man(b1-4)GlcNAc(b1-4)GlcNAc
Summary of the method: as §1

[5] = target: Fuc(a1-2)Gal(b1-3)[Fuc(a1-4)]GlcNAc(b1-3)[Gal(b1-4)GlcNAc(b1-6)]Gal(b1-4)Glc
Summary of the method: as §1

[6] = target: Fuc(a1-2)Gal(b1-4)[Fuc(a1-3)]GlcNAc(b1-2)[Fuc(a1-2)Gal(b1-4)[Fuc(a1-3)]GlcNAc(b1-4)]Man(a1-3)[Fuc(a1-2)Gal(b1-4)[Fuc(a1-3)]GlcNAc(b1-2)Man(a1-6)]Man(b1-4)GlcNAc(b1-4)GlcNAc
Summary of the method: as §1

[7] = target: Fuc(a1-2)Gal(b1-4)[Fuc(a1-3)]GlcNAc(b1-3)GalNAc
Summary of the method: as §1

[8] = target: Fuc(a1-2)Gal6S(b1-4)Glc6S
Summary of the method: as §1

Fuc(a1-3)GlcNAc = target: Fuc(a1-3)GlcNAc
Summary of the method: as §1

[9] = target: Fuc(a1-3)[Gal(b1-4)]GlcNAc
Summary of the method: as §1

[10] = target: Fuc(a1-3)[Gal(b1-4)]GlcNAc(b1-6)GalNAc
Summary of the method: as §1

[11] = target: Fuc(a1-3)[Gal(b1-4)]GlcNAc(b1-6)[Gal(b1-3)GlcNAc(b1-3)]Gal(b1-4)Glc
Summary of the method: as §1

Gal(a1-3)Gal(b1-4)GlcNAc = target: Gal(a1-3)Gal(b1-4)GlcNAc
Summary of the method: as §1

[12] = target: Gal(b1-3)GalNAc(a1-3)[Fuc(a1-2)]Gal(b1-4)GlcNAc
Summary of the method: as §1

[13] = target: Gal(b1-3)GlcNAc(b1-3)Gal(b1-4)Glc
Summary of the method: as §1

[14] = target: Gal(b1-3)[Neu5Ac(a2-6)]GalNAc
Summary of the method: as §1

Gal(b1-4)Glc6S = target: Gal(b1-4)Glc6S
Summary of the method: as §1

Gal(b1-4)GlcNAc = target: Gal(b1-4)GlcNAc
Summary of the method: as §1

Gal(b1-4)GlcNAc(b1-2)Man = target: Gal(b1-4)GlcNAc(b1-2)Man
Summary of the method: as §1

[15] = target: Gal(b1-4)GlcNAc(b1-3)Gal(b1-4)[Fuc(a1-3)GlcNAc(b1-6)]Gal(b1-4)Glc
Summary of the method: as §1

Gal3S(b1-4)Glc6S = target: Gal3S(b1-4)Glc6S
Summary of the method: as §1

Gal3S6S(b1-4)GlcNAc = target: Gal3S6S(b1-4)GlcNAc
Summary of the method: as §1

Gal4S6S(b1-4)GlcNAc = target: Gal4S6S(b1-4)GlcNAc
Summary of the method: as §1

GalNAc(b1-3)Gal = target: GalNAc(b1-3)Gal
Summary of the method: as §1

[16] = target: GalNAc(b1-4)GlcNAc(b1-2)Man(a1-3)[GalNAc(b1-4)GlcNAc(b1-2)Man(a1-6)]Man(b1-4)GlcNAc(b1-4)GlcNAc
Summary of the method: as §1

[17] = target: GlcNAc(a1-4)Gal(b1-4)GlcNAc(b1-3)Gal(b1-4)[Fuc(a1-3)]GlcNAc(b1-3)Gal(b1-4)[Fuc(a1-3)]GlcNAc
Summary of the method: as §1

[18] = target: GlcNAc(a1-6)Gal(b1-4)GlcNAc
Summary of the method: as §1

[19] = target: GlcNAc(b1-2)[GlcNAc(b1-6)]Man(a1-6)[GlcNAc(b1-2)Man(a1-3)]Man(b1-4)GlcNAc(b1-4)GlcNAc
Summary of the method: as §1

Man(b1-4)GlcNAc = target: Man(b1-4)GlcNAc
Summary of the method: as §1

[20] = target: Neu5Ac(a2-3)Gal(b1-3)[Fuc(a1-4)]GlcNAc(b1-3)Gal(b1-3)[Fuc(a1-4)]GlcNAc
Summary of the method: as §1

[21] = target: Neu5Ac(a2-3)Gal(b1-4)GlcNAc(b1-3)Gal(b1-4)GlcNAc
Summary of the method: as §1

[22] = target: Neu5Ac(a2-3)Gal(b1-4)GlcNAc(b1-3)Gal(b1-4)[Fuc(a1-3)]GlcNAc
Summary of the method: as §1

[23] = target: Neu5Ac(a2-3)Gal(b1-4)[Fuc(a1-3)]GlcNAc(b1-6)[Gal(b1-3)]GalNAc
Summary of the method: as §1

[24] = target: Neu5Ac(a2-6)Gal(b1-4)GlcNAc(b1-2)Man(a1-3)[Gal(b1-4)GlcNAc(b1-2)Man(a1-6)]Man(b1-4)GlcNAc(b1-4)GlcNAc
Summary of the method: as §1

[25] = target: Neu5Ac(a2-6)GlcNAc(b1-4)GlcNAc
Summary of the method: as §1

[26] = target: Neu5Gc(a2-3)Gal(b1-3)[Fuc(a1-4)]GlcNAc
Summary of the method: as §1

| Binder | glycan array binding signal (z-score) [1] | glycan array binding signal (z-score) [2] | glycan array binding signal (z-score) [3] | glycan array binding signal (z-score) (Fuc(a1-2)Gal) | glycan array binding signal (z-score) [4] | glycan array binding signal (z-score) [5] | glycan array binding signal (z-score) [6] | glycan array binding signal (z-score) [7] | glycan array binding signal (z-score) [8] | glycan array binding signal (z-score) (Fuc(a1-3)GlcNAc) | glycan array binding signal (z-score) [9] | glycan array binding signal (z-score) [10] | glycan array binding signal (z-score) [11] | glycan array binding signal (z-score) (Gal(a1-3)Gal(b1-4)GlcNAc) | glycan array binding signal (z-score) [12] | glycan array binding signal (z-score) [13] | glycan array binding signal (z-score) [14] | glycan array binding signal (z-score) (Gal(b1-4)Glc6S) | glycan array binding signal (z-score) (Gal(b1-4)GlcNAc) | glycan array binding signal (z-score) (Gal(b1-4)GlcNAc(b1-2)Man) | glycan array binding signal (z-score) [15] | glycan array binding signal (z-score) (Gal3S(b1-4)Glc6S) | glycan array binding signal (z-score) (Gal3S6S(b1-4)GlcNAc) | glycan array binding signal (z-score) (Gal4S6S(b1-4)GlcNAc) | glycan array binding signal (z-score) (GalNAc(b1-3)Gal) | glycan array binding signal (z-score) [16] | glycan array binding signal (z-score) [17] | glycan array binding signal (z-score) [18] | glycan array binding signal (z-score) [19] | glycan array binding signal (z-score) (Man(b1-4)GlcNAc) | glycan array binding signal (z-score) [20] | glycan array binding signal (z-score) [21] | glycan array binding signal (z-score) [22] | glycan array binding signal (z-score) [23] | glycan array binding signal (z-score) [24] | glycan array binding signal (z-score) [25] | glycan array binding signal (z-score) [26] |
| --- | --- | --- | --- | --- | --- | --- | --- | --- | --- | --- | --- | --- | --- | --- | --- | --- | --- | --- | --- | --- | --- | --- | --- | --- | --- | --- | --- | --- | --- | --- | --- | --- | --- | --- | --- | --- | --- |
| B1 | 0.527 | 0.271 | 0.439 | – | – | – | – | – | – | – | – | – | – | – | – | – | – | – | – | – | – | – | – | – | – | – | – | – | – | – | – | – | – | – | – | – | – |
| B2 | – | – | – | -0.701 | 3.68 | -0.784 | 2.73 | 3.6 | -0.108 | -0.062 | 0.55 | 2.63 | -0.354 | 1.53 | -0.989 | 2.77 | 0.383 | 0.209 | 0.172 | 0.267 | -0.518 | -0.411 | -0.261 | 0.014 | -1.36 | 2.58 | 6.43 | -0.166 | -0.347 | -0.439 | 3.13 | 0.462 | 0.647 | -0.153 | -1.94 | -0.361 | 0.087 |
